Measurements taken from ChEMBL document CHEMBL3988442, “University of Dundee, Small-Polar-MMV Screening Library” (2021).
The whole screen tested about 48,000 compounds, of which about 13,000 (27%) showed an effect of 50% or more. The list shows a part of the results.

test system: Wolbachia pipientis; assay: Anti-Wolbachia Cell-Based Screen; assay type: functional; parameters: scale not given: in the data most compounds retested in dose-response had high values; conditions: 5 µM

SMILES	Percent Effect [%]
CCc1nc(CNC(=O)Nc2ccc(C(=O)NC)cc2C)cs1	-1.988
N#CCCCS(=O)(=O)NC(=O)c1cccc(Cl)c1F	-1.006
COc1ccccc1OC1(C(=O)O)CCN(c2nccnc2C)CC1	-2.671
CS(=O)(=O)CC(=O)NCC1OCCc2cn(CC3CC3)nc21 (stereo not drawn)	-2.36
Cc1nn(C)c(C)c1CN(C)c1nc(C2CCCC2)nc2c1cnn2C	74.08
Cc1noc(C)c1-c1nc(C2CCCN(C(=O)C(C)C)C2)ccc1CO (stereo not drawn)	110.5
Cc1cc(C(=O)N2CCc3ncc(CN4CCCCC4)n3CC2)no1	-1.928
O=S1(=O)c2cccnc2OC(Cc2ccccc2)CN1CC1CC1 (stereo not drawn)	92.92
COC(=O)c1ccc(N2CCN(CCC#N)C(C)C2)cc1 (stereo not drawn)	9.254
CC(C)CCc1noc(CN2CCCN(C(=O)c3ccco3)CC2)n1	-6.659
COc1ccc(CN2CCO[C@H]3CN(C(=O)C4CC4)CC[C@H]3C2=O)cc1	-3.017
Cc1cn2c(n1)CCC(NS(=O)(=O)c1ccc(C)s1)C2 (stereo not drawn)	-1.096
Cc1ccc(C2C3=C(COC3=O)Nc3[nH]nc(C)c32)cc1C (stereo not drawn)	8.246
N#Cc1ccc(Nc2nc3c(s2)C(=O)CN(CC2CC2)C3)cc1	122.3
CCS(=O)(=O)N1CCc2ccc(NC(=O)NCc3ccccc3)cc21	168.3
CCc1nc(C)ncc1C(=O)N1CC(=O)N(C)c2ccccc21	-0.2346
CCOc1ccc(NC(=O)c2cc3c([nH]c2=O)CCC3)cc1	108.3
CO[C@@H]1CC[C@H]2[C@H]1OCCN2CCOCc1ccccc1.O=C(O)C(F)(F)F	11.38
Cc1nnsc1CNC(=O)Nc1cccc(N2CCN(C)C2=O)c1	-31.37
COc1ncc(CN2CCCC(c3[nH]ncc3S(C)(=O)=O)C2)cn1 (stereo not drawn)	102.2
Cn1c(Cl)cnc1CN1CCCC1c1ccc2c(c1)OCCO2 (stereo not drawn)	-20.61
CCN(Cc1nccn1C)C(=O)c1ccc(NCc2ccc(C)o2)nc1	12.06
COc1cccc(CNc2cnn(C)c(=O)c2Cl)c1	-15.43
Cc1cc2[nH]c(CN3CCOC(Cc4ccccc4)C3)cc(=O)n2n1 (stereo not drawn)	-6.493

SMILES	Percent Effect [%]
CCOCC1CCN(C(=O)Nc2ccc3c(c2)CCCO3)C1 (stereo not drawn)	-8.757
CN(C)C[C@@H]1C[C@@H]2CN(Cc3nccn3C)CC[C@@H]2N1CC1CC1	107.7
CSc1ccccc1NC(=O)CCC(=O)N(C)C1CCN(C)CC1	6.723
CNC(=O)CCN(C)c1nc(-c2ccncc2)nc2c1CCNC2	97.6
O=C(c1ccco1)N1CCOCC2(C1)CN(c1ccoc1)C(=O)CO2 (stereo not drawn)	100.8
COC(C(=O)NCc1c(C)nc2cc(=O)[nH]n2c1C)c1ccccc1 (stereo not drawn)	-2.131
Fc1ccc(CCN2CCC(c3nnc(-c4cccnc4)o3)CC2)cc1	-17.22
COc1cccc2c1OCC(Cc1cc(C(N)=O)ccn1)C2 (stereo not drawn)	86.97
CC(Cc1cccs1)C(=O)NCc1cccc(N2CCCC2=O)c1 (stereo not drawn)	1.255
O=C(O)C(F)(F)F.O=C(c1cccnc1)N1CCCC2(CCN(c3ccsc3)C2=O)C1 (stereo not drawn)	9.95
CCN(C)c1ccc(CNC(=O)c2cc(C(N)=O)cs2)cc1F	-17.75
COCCCC(=O)NC1(c2cccc(Br)c2)CC1	-6.052
COCCN(CC(C)C)c1cc(C)ncn1	0.855
O=C(c1ccco1)N1CC[C@@H]2O[C@H](COCC3CCOCC3)CC[C@@H]21	-18.62
CC(C)c1nnc2n1CCN(C(=O)c1cnc(C3CC3)s1)C2	-14.42
Cc1nc2c(c(C)c1CC(=O)Nc1ccnn1C(C)C)c(=O)[nH]n2C	-7.188
COC(=O)C(C)N1CCCc2cc(OC)ccc2C1 (stereo not drawn)	-9.406
Cc1cc(C(F)(F)F)cc(N2CCN(Cc3ccccc3)CC(O)C2)n1 (stereo not drawn)	-8.979
Cc1nn(C)c(C)c1C1CCCN1CCCc1nc2ccccc2o1 (stereo not drawn)	0.8066
CCc1nnc(NCc2cccc(OC)c2OC)o1	1.756
CC1CCc2n[nH]c(C(=O)NCCc3ccco3)c2C1 (stereo not drawn)	14.64
O=C(NCCCN1CCc2ccccc2C1)c1cccnc1O	6.847
CC(C)(C)c1coc([C@@H]2COCCN2Cc2csnn2)n1	-9.121
O=C(O)CCc1cc2n(n1)CCCN(C(=O)c1ccc(F)cc1F)C2	-66.14

SMILES	Percent Effect [%]
COc1cc(OC)cc(-c2cc(CN)nc3ccnn23)c1.Cl	104.2
CCN1C[C@@H](C(=O)O)[C@H](c2cccc(OC)c2)C1	8.176
COC(=O)C(c1ccccc1)N(C)C(=O)c1ccnc(C)n1 (stereo not drawn)	100.7
Cc1cn(Cc2nc(CC(C)C)nn2-c2ccccn2)c(=O)[nH]c1=O	5.875
CC1(C(=O)NCCN2CCCCC2)CCCN1C(=O)c1ccccc1 (stereo not drawn)	0.8057
CC(=O)N1CCOC(CCc2cc(-c3c(C)noc3C)ncn2)C1 (stereo not drawn)	154
CCCNC(=O)c1cnc(N(C)C)nc1COC	7.705
COc1c(C2CCCN2C(=O)c2cc(C3CC3)on2)c(C)nn1C (stereo not drawn)	-11.04
CC(c1nc(C2CC2)no1)N1CCN(Cc2ccccc2F)CC1 (stereo not drawn)	3.653
CCOc1ccc(CNCc2ccc(C(=O)NC)cc2)cc1OCC	-3.882
CNC(=O)C1(C)CN(Cc2cn(C)c3ccc(F)cc23)CCO1 (stereo not drawn)	119.3
Cc1cc(C(=O)N2CCCC2c2nc(C)cc(O)n2)on1 (stereo not drawn)	93.31
CCCN1CCCn2nc(CNC(=O)CCOC)cc2C1	16.28
O=C(Cc1cc2c(cc1Br)OCCO2)NC1CCS(=O)(=O)C1 (stereo not drawn)	-27.59
CSCCC(NC(=O)c1ccc2ccccc2n1)C(=O)O (stereo not drawn)	-5.769
c1ccc(-c2ncn(CCCN3CCOCC3)c2-c2ccncc2)cc1	-9.931
Cn1nc(CC(C)(C)C)cc1NC(=O)c1ccc2[nH]nnc2c1	-11.38
COc1cc2c(cc1-c1nc3c(cnn3C(C)C3CC3)[nH]1)OCO2 (stereo not drawn)	-2.531
CCN(CC)Cc1nc2c(o1)CN(C(=O)c1ccc3ncccc3c1)C2	-8.46
CCC(C(=O)NCC1CCN(c2cnn(C)c(=O)c2)CC1)n1cccn1 (stereo not drawn)	4.446
Cn1cc(-c2nc(CN3CCN(CCO)CC3)cs2)cn1	-9.549
Cn1cc(Cl)c(C(=O)N2CCCN(C3Cc4ccccc4C3)CC2)n1	3
Cc1cc2c(=O)n3c(nc2s1)CCN(Cc1cncn1C)CC3.Cl	111.2
Cc1cc(=O)n2ncnc2n1CC(O)c1ccc(F)cc1F (stereo not drawn)	-38.21

SMILES	Percent Effect [%]
CCN(CC)C(=O)c1c(Cl)cnn1CC	102.5
Cc1ncc(C(=O)NC2CCN(CCOc3ccc(Br)cc3)CC2)s1	-10.45
CCOC(=O)N(C)C1CCN(Cc2ccsc2)CC1	-3.636
Cc1ccc(CN(C)C(=O)NCC(=O)NC(C)(C)C)s1	-5.904
CCCNC(=O)C1CCN(Cc2csc(C(C)(C)C)n2)CC1	-3.863
CCCC(=O)N1CCC(c2cc[nH]n2)C1 (stereo not drawn)	112.5
COc1ccc2c(c1)CCCN2C(=O)NC1CCCCNC1=O (stereo not drawn)	-4.83
COCc1c(Br)cccc1NC(=O)N(C)CCO	-0.915
C/N=C1/c2cc3cc(OC)ccc3n2CCN1Cc1ccccc1.Cl	86.74
CC(=O)N1CCN(C)CC(COCc2ccccc2)C1 (stereo not drawn)	-1.846
CC(=O)N1CCC(n2nccc2-c2cnc(N)nc2)CC1	106.3
NC1CCCCN(Cc2ccccc2CS(=O)(=O)c2ccccc2)C1 (stereo not drawn)	-12.21
COCCN(Cc1ccc(C)o1)C(=O)Nc1ncc(C)s1	4.146
CS(=O)(=O)N1CCCC12CCN(Cc1nccs1)C2.O=C(O)C(F)(F)F (stereo not drawn)	-1.689
CC(=O)N1CCCN(C(=O)Cc2c(C)nc(C)[nH]c2=O)CC1	-4.556
c1ccc(-c2nc(CN3CCOC(Cn4cccn4)C3)co2)cc1 (stereo not drawn)	93.62
CN(C)C(=O)c1cccc(NC(=O)N2CCCC(C(F)(F)F)C2)c1 (stereo not drawn)	13.97
Cc1nnc(SCCC(=O)N(C)Cc2ccc(F)cc2F)[nH]1	2.141
CN(Cc1ccco1)C(=O)CN1CCCCC1Cn1cncn1 (stereo not drawn)	-0.1414
Cc1nc(CN2CCC3(CCCO3)CC2)c2ccccn12	20.84
COCCOc1ccccc1C(=O)N1CCCCC1c1nccs1 (stereo not drawn)	1.225
